Active and inactive are the calls of the source. Rule for the calls: active = hit-call score of the fitted dose curve at least 0.9, where 1 is the maximum; inactive = score below 0.9.

Broadly, the AC50 is the concentration at which the activity in the assay is half-maximal.

The nature of this assay: APR_HepG2_StressKinase_1hr: Apredica 1-hour HepG2 Assay for Stress Kinase (AID 2282906). As to conditions: HepG2 stress kinase (phospho-c-Jun) imaging, actives raise or lower the signal. Here is the method: APR_HepG2_1hr is a cell-based, multiplexed-readout assay that uses HepG2, a human liver cell line, with measurements taken at 1 hour after chemical dosing in a 384-well plate.APR_HepG2_StressKinase_1hr is one of 10 assay component(s) measured or calculated from the APR_HepG2_1hr assay. It is designed to make measurements of enzyme activity, a form of enzyme reporter, as detected with fluorescence intensity signals by HCS Fluorescent Imaging technology.Data from the assay component APR_HepG2_StressKinase_1hr was analyzed into 1 assay endpoint. This assay endpoint, APR_HepG2_StressKinase_1hr, was analyzed with bidirectional fitting relative to DMSO as the negative control and baseline of activity. Using a type of enzyme reporter, measures of protein for gain or loss-of-signal activity can be used to understand the signaling at the pathway-level as they relate to the gene . Furthermore, this assay endpoint can be referred to as a primary readout, because this assay has produced multiple assay endpoints where this one serves a signaling function. To generalize the intended target to other relatable targets, this assay endpoint is annotated to the cell cycle intended target family, where the subfamily is stress response.
Cells were treated with dimethyl sulfoxide (DMSO) as a solvent control at a final concentration of 0.5% v/v or with compounds in DMSO with a resulting final DMSO concentration of 0.5% v/v. Compound treatment was done at concentrations of 0.39, 0.78, 1.56, 3.12, 6.24, 12.5, 25, 50, 100, and 200 uM in duplicate on each plate. Cells were treated with compounds for 1, 24, or 72 hr. Carbonyl […] m-chloro-phenylhydrazone (CCCP) and taxol were used as positive controls for mitochondrial function and cytoskeletal stability, respectively; DMSO served as the negative control for this experiment. Cells were fixed by the direct addition of 50 uL formaldehyde in Hank's Balanced Salt Solution (HBSS) to a final concentration of 3.7%. After incubation in the fixation medium for 30 min at room temperature (293-298 K), cells were rinsed twice with HBSS and treated with cell permeabilization buffer (16 uL of 0.5% Triton X-100) for 10 min at room temperature (293-298 K) before labeling. For mitochondrial membrane potential and mitochondrial measurements, pre-fixed cells were incubated with 50 uL of MitoTracker Red CMXRos (Invitrogen) at a concentration of 250 nM for 30 min before fixation. In the remaining cases, post-fixed cells were labeled by incubation with a multiplexed mixture of primary antibodies in HBSS for 60 min at room temperature (293-298 K) to detect immunoreactivity of c-Jun (1:500), phospho-histone H3 (1:100), phospho-histone H2A.x (1:200), p53 (1:400), alpha-tubulin (1:200) and Hoechst 33342 (2 ug/mL). Cells were labeled for multiplexed imaging on two separate plates: a) Hoechst 33342, MitoTracker Red, phospho-histone H3, and alpha-tubulin, and b) Hoechst 33342, phospho-histone H2A.x, and c-Jun. A final rinse with HBSS (50 uL) was performed before analysis. The primary and secondary antibodies for the proteins were phospho-histone H3 (rabbit anti-phospho-histone H3 and FITC-donkey anti-rabbit IgG), phospho-histone H2A.x (mouse anti-phospho-histone H2A.x and FITC-donkey anti-mouse IgG), c-Jun (rabbit anti-phospho-c-Jun and Cy3-donkey anti-rabbit IgG), p53 (sheep anti-p53 and Cy5-donkey anti-sheep IgG), alpha-tubulin (mouse anti-alpha-tubulin and Cy5-donkey anti-mouse IgG). These antibodies are available as the CellCiphr HepG2 assay kit (Millipore).Digital images of each well were captured using a Cellomics ArrayScan VTI (Thermo Scientific Cellomics) (0.8 NA objective, 0.63x optical coupler, and XF-93 filter set) at 20x magnification. The images were acquired using the autofocus feature of the ArrayScan instrument, which entails the following steps. First, the camera focuses on channel 1 (Hoechst 33342), where nuclei are identified. Second, a Z offset of 1 um is used for capturing mitochondria (MitoTracker Red). […]
For the compound `CCOP(=O)(NC(C)C)Oc1ccc(SC)c(C)c1` (stereo not given), the call was inactive.

With `CCC(=O)Nc1ccc(Cl)c(Cl)c1`, the outcome was inactive.

As to `O=c1ccc(=O)[nH][nH]1`, the compound was classed as inactive.

For `COP(=O)(OC)C(O)C(Cl)(Cl)Cl` (stereo not given), the compound was classed as inactive.

Turning to `CSc1nc(NC(C)C)nc(NC(C)C)n1`, the compound was called inactive.

Turning to `COc1cc(OC)nc(Sc2cccc(Cl)c2C(=O)O)n1`, the compound was called inactive.

With `CN1COCN(Cc2cnc(Cl)s2)C1=N[N+](=O)[O-]`, the result was inactive.

On to `CCc1cccc(CC)c1N(COC)C(=O)CCl`, for which the result was inactive.

With `CSC1=N[C@@](C)(c2ccccc2)C(=O)N1Nc1ccccc1`, the outcome was inactive.

Regarding `Nc1c(Cl)cc([N+](=O)[O-])cc1Cl`, the compound was classed as inactive.

In the case of `CCOC(=O)COc1cc(-c2nn(C)c(OC(F)F)c2Cl)c(F)cc1Cl`, the outcome was inactive.

Take `C[Si](Cn1cncn1)(c1ccc(F)cc1)c1ccc(F)cc1`: the compound was classed as inactive.

Consider `COP(=O)(NC(C)=O)SC` (stereo not given), for which the result was inactive.

On to `CNC(=O)Oc1cccc2c1OC(C)(C)O2`, for which the call was inactive.

With `CCCSP(=O)(OCC)Oc1ccc(Br)cc1Cl` (stereo not given), the compound was called inactive.

On to `Nc1nc(N)nc(NC2CC2)n1`, for which the result was inactive.

Turning to `FC(F)C(F)(F)OCC(Cn1cncn1)c1ccc(Cl)cc1Cl` (stereo not given), the call was inactive.

On to `CCc1cnc(C2=NC(C)(C(C)C)C(=O)N2)c(C(=O)O)c1` (stereo not given), for which the compound was classed as inactive.

With `COc1ccc(C(=CC(=O)N2CCOCC2)c2ccc(Cl)cc2)cc1OC`, the compound was classed as inactive.

Regarding `CCOC(=O)CC(SP(=O)(OC)OC)C(=O)OCC` (stereo not given), the call was inactive.

Take `CN(C)NC(=O)CCC(=O)O`: the compound was called inactive.

For the compound `C[N+]1(C)CCCCC1`, the call was inactive.

On to `C#CC(C)(C)NC(=O)c1cc(Cl)cc(Cl)c1`, for which the outcome was inactive.

Consider `CCCOCC(=Nc1ccc(Cl)cc1C(F)(F)F)n1ccnc1`, for which the compound was classed as inactive.

Regarding `CC(=NC#N)N(C)Cc1ccc(Cl)nc1`, the result was inactive.

For `CCOP(=S)(OCC)Oc1cc(C)nc(C(C)C)n1`, the compound was called inactive.

`CNc1cnn(-c2cccc(C(F)(F)F)c2)c(=O)c1Cl`: the compound was classed as inactive.

Consider `CCOP(=S)(OCC)SCCSCC`, for which the result was inactive.

As to `C=C(C)[C@H]1Cc2c(ccc3c2O[C@@H]2COc4cc(OC)c(OC)cc4[C@@H]2C3=O)O1`, the result was inactive.

For the compound `CC(C)N(C(=O)SCC(Cl)=C(Cl)Cl)C(C)C`, the result was inactive.

With `CCc1cccc(C)c1N(C(=O)CCl)C(C)COC` (stereo not given), the call was inactive.

For `O=[N+]([O-])c1cc(C(F)(F)F)c(Cl)c([N+](=O)[O-])c1Nc1ncc(C(F)(F)F)cc1Cl`, the AC50 was 9.87 µM (active).

Turning to `CCOP(=O)(SC(C)CC)N1CCSC1=O` (stereo not given), the outcome was inactive.

As to `CNC(=O)ON=C(SC)C(=O)N(C)C`, the result was inactive.

As for `COc1cccc(C(=O)NN(C(=O)c2cc(C)cc(C)c2)C(C)(C)C)c1C`, the result was inactive.

As for `O=C(O)c1cc(Oc2ccc(C(F)(F)F)cc2Cl)ccc1[N+](=O)[O-]`, the call was inactive.

Regarding `Cc1ccn2nc(S(=O)(=O)Nc3c(F)cccc3F)nc2n1`, the outcome was inactive.

Regarding `CCCCOC(=O)[C@@H](C)Oc1ccc(Oc2ccc(C#N)cc2F)cc1`, the outcome was inactive.

For `CCOP(=S)(OCC)Oc1ccc([N+](=O)[O-])cc1`, the result was inactive.

With `Cc1nn(-c2cc(NS(C)(=O)=O)c(Cl)cc2Cl)c(=O)n1C(F)F`, the result was inactive.

The values are drawn from PubChem BioAssay (EPA / NIEHS).
